According to PubChem BioAssay (NCI):
Compounds without any hit were thinned out: in the full panel of roughly 79,000, 15% have a hit. Rule as the data show it: active = growth inhibition above about 70%; inactive = the rest.

How the values were obtained:
[1] = NCI Yeast Anticancer Drug Screen. Data for the rad50 strain (AID 155);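 also: 0% = growth of vehicle-only cultures of the same strain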; details: S. cerevisiae rad50 strain growth inhibition; at 50.0 µM; active compounds read high
Procedure, shortened: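 Relative growth inhibition (compound vs vehicle) was measured in yeast with a defined repair-gene alteration.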

[2] = NCI Yeast Anticancer Drug Screen. Data for the mec2-1 strain (AID 157); details: S. cerevisiae mec2-1 strain, at 50.0 µM, active compounds read high
Procedure, shortened: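 Strain: mec2-1 (DNA repair/cell cycle alteration). Compound exposure, then growth measured; inhibition expressed relative to vehicle.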

[3] = NCI Yeast Anticancer Drug Screen. Data for the sgs1 mgt1 strain (AID 161);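 also: 0% = growth of cultures given vehicle only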; details: S. cerevisiae sgs1 mgt1 strain, at 50.0 µM, active compounds read high
Procedure, shortened: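 Mutant yeast exposed to compound; growth scored against vehicle-only wells.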

[4] = NCI Yeast Anticancer Drug Screen. Data for the cln2 rad14 strain (AID 165);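 also: 0% = growth equal to vehicle treated cultures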; details: S. cerevisiae cln2 rad14 strain, at 50.0 µM, active compounds read high
Procedure, shortened: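 Compounds are applied to the cln2 rad14 yeast strain, and growth is then compared with that of vehicle-treated cultures to give inhibition.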

[5] = NCI Yeast Anticancer Drug Screen. Data for the bub3 strain (AID 167); details: S. cerevisiae bub3 mutant strain, at 50.0 µM, active compounds read high
Procedure, shortened: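 Screening used yeast with an engineered genetic alteration affecting cell cycle control. Compound-exposed cultures were compared with vehicle cultures, and reduced growth was taken as inhibition.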

[6] = NCI Yeast Anticancer Drug Screen. Data for the mlh1 rad18 strain (AID 175); details: S. cerevisiae mlh1 rad18 strain growth inhibition; at 50.0 µM; active compounds read high
Procedure, shortened: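 Read-out is yeast growth inhibition, calculated against vehicle-only controls. The compound was applied to a strain engineered with DNA damage repair alterations.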

Measured: growth inhibition

C=C(C)[C@@H]1CC[C@]2(C)CC[C@]3(C)[C@H](CC[C@@H]4[C@@]5(C)CC[C@H](O)C(C)(C)[C@@H]5CC[C@]43C)[C@@H]12
inactive: [1] -2.75% | [2] -4.95% | [3] -11.3% | [4] -10.4% | [5] -6.05% | [6] -11.3%

Cn1c(C(F)(F)F)nc2nc(Cl)c(Cl)nc21
inactive: [1] 16.6% | [2] 0.05% | [3] 20.7% | [4] 21.2% | [5] -32% | [6] 46%

COc1cc(NS(=O)(=O)c2ccc(N)cc2)c2ncccc2c1
inactive: [1] 1.2% | [2] 22.8% | [3] 8.8% | [4] -17.1% | [5] 4.5% | [6] 2.95%

CCN(CC)n1c(N)nc2c1c(=O)n(C)c(=O)n2C
inactive: [1] -9.05% | [2] -6.65% | [3] 2.95% | [4] -24.6% | [5] 9.65% | [6] 13.3%

C=C(C)COc1c(C)c(C)c(OCC(C)C)c(C)c1C
inactive: [1] -4.35% | [2] 9.75% | [3] -0.75% | [4] -8.75% | [5] 3.2% | [6] -10.9%

COc1ccc(Nc2cnc3cc(N)ccc3n2)cc1OC
inactive: [1] -15.3% | [2] -21.6% | [3] -38.5% | [4] -8.35% | [5] -30.3% | [6] 1.7%

CC(C)CCCC(C)C1CCC2C3CC=C4CC(OC5CCC6(C)C(=CCC7C6CCC6(C)C(C(C)CCCC(C)C)CCC76)C5)CCC4(C)C3CCC12C (stereo not given)
inactive: [1] -0.05% | [2] -12.8% | [3] -17.1% | [4] -10.7% | [5] -1.75% | [6] 4.8%

COC1/C=C/OC2(C)Oc3c(C)c(O)c4c(O)c(c(C5SCCS5)c(O)c4c3C2=O)NC(=O)/C(C)=C\C=C\C(C)C(O)C(C)C(O)C(C)C(O)C1C (stereo not given)
inactive: [1] 5.15% | [2] 19.1% | [3] -10.8% | [4] 4.85% | [5] 0% | [6] 36.9%

C[Si](C)(CCCOC(N)=O)COC(N)=O
inactive: [1] -15.2% | [2] -6.55% | [3] -18.4% | [4] -4.1% | [5] 4.8% | [6] -18.9%

CC(C)(C)N[P+](Cc1ccccc1)(NC(C)(C)C)c1ccccc1
inactive: [1] 33.1% | [2] 10.9% | [3] 62% | [4] -9.7% | [5] 3.65% | [6] 8.9%

CC(C)SCC(N)C(=O)O (stereo not given)
inactive: [1] -17.8% | [2] -10.7% | [3] -2.65% | [4] -15% | [5] -11.8% | [6] -15.8%

[N-]=[N+]=Nc1c(Cc2ccccc2)c(Cl)nc2ccccc12
inactive: [1] 40.5% | [2] 57.9% | [3] 62.5% | [4] 53.7% | [5] 65% | [6] 40.8%

COC(=O)c1nnn(-c2cc(Cl)ccc2Cl)c1C(=O)c1ccc(OC)cc1
inactive: [1] -13.1% | [2] 3.8% | [3] -12.7% | [4] 53.7% | [5] 37.4% | [6] -3.25%

O=C(Nc1ccn(CCI)c(=O)n1)c1ccccc1
inactive: [1] -20.8% | [2] -37.4% | [3] 10.1% | [4] 14.4% | [5] 15.2% | [6] 26.1%

CC1(C(=O)O)CCCN1 (stereo not given)
inactive: [1] 9.35% | [2] -7.6% | [3] -20.6% | [4] 15.4% | [5] -0.95% | [6] -9%

SCCNCc1ccccn1
inactive: [1] -22.1% | [2] -36.1% | [3] -17.4% | [4] 14.3% | [5] -37.4% | [6] -3.65%

O=C(O)C1Cc2ccccc2OC1=O (stereo not given)
inactive: [1] -18% | [2] -25.6% | [3] -16.7% | [4] 0.6% | [5] 0.35% | [6] -21.6%

CC(=O)OC1C(COC(=O)c2ccccc2)OC(Nc2ncc(-c3ccc(Br)cc3)s2)C(OC(=O)c2ccccc2)C1OC(=O)c1ccccc1 (stereo not given)
inactive: [1] 1.05% | [2] 15.4% | [3] -5.9% | [4] 31.9% | [5] -3.55% | [6] -39.9%

Nn1c(=S)[nH]nc(/C=C/c2ccc3c(c2)OCO3)c1=O
inactive: [1] 38.9% | [2] 20.1% | [3] 3.8% | [4] -19.1% | [5] 6.35% | [6] 15.6%

CCOC(=O)N1CCN(CCO)CC1
inactive: [1] -19.9% | [2] 2.65% | [3] 2.35% | [4] -34% | [5] 3.05% | [6] -8.25%

CCCCOC(=O)C(C)O (stereo not given)
inactive: [1] 41.1% | [2] 16.3% | [3] 21.6% | [4] 19.3% | [5] 0.05% | [6] 24.9%

CCCCNC(=O)Oc1c(Cl)cc(Cl)c(Cl)c1[N+](=O)[O-]
inactive: [1] 16.2% | [2] 10.1% | [3] 17.9% | [4] 4.4% | [5] -11.1% | [6] 21.2%

O=[N+]([O-])c1ccc(N/N=C/CCCCO)c([N+](=O)[O-])c1
inactive: [1] 13.3% | [2] -4.65% | [3] -0.6% | [4] -30.6% | [5] 9.85% | [6] -5.8%

Nc1on(C(=O)c2ccccc2)c(=O)c1Cc1ccccc1
inactive: [1] -19.2% | [2] 3.6% | [3] 15.9% | [4] -36% | [5] 2.25% | [6] -2.1%

CC(=O)N(c1ccccc1)c1cc(Cl)cc[n+]1[O-]
inactive: [1] 8.5% | [2] 3.5% | [3] 5.45% | [4] -3.7% | [5] 5.3% | [6] -2.05%

C[N+]1(C)N=C(c2ccccc2)C=C1[O-]
inactive: [1] 13.4% | [2] -9.75% | [3] -6.65% | [4] -53.9% | [5] -2.5% | [6] -3.85%

c1ccc(C2=NC3CCCCC3S2)cc1 (stereo not given)
inactive: [1] 2.95% | [2] -10.6% | [3] 3.7% | [4] -32.3% | [5] -5.55% | [6] -2.75%

O=C(Nc1ccc(F)cc1)Nc1cccc(C(=O)O)c1
inactive: [1] 20% | [2] 7.9% | [3] 6.4% | [4] 7.6% | [5] 22.4% | [6] 12.2%

CCOC(=O)Cc1cc(Cl)c2ccc(Cl)cc2n1
inactive: [1] 32.1% | [2] -2% | [3] 23.2% | [4] 11.6% | [5] 36.4% | [6] 40.4%

CN(C)CCN1N=Nc2cccc3cccc1c23
inactive: [1] 43.3% | [2] 18.2% | [3] 10.9% | [4] 19.2% | [5] 30.6% | [6] 39.4%

CC(=O)NNC(=O)c1ccc(Br)cc1
inactive: [1] 1.3% | [2] -16.4% | [3] 0.5% | [4] -3.2% | [5] 21.6% | [6] -1.05%

C[n+]1ccccc1/C=C/C=C/c1ccccc1
inactive: [1] 0.45% | [2] -13.1% | [3] 1.4% | [4] -17.3% | [5] -6.1% | [6] 1.9%

CN(C)S(=O)(=O)N1CCOCC1
inactive: [1] 9.3% | [2] -6.65% | [3] -1.15% | [4] 11.2% | [5] -2.8% | [6] 4.8%

O=c1[nH]c2cc([N+](=O)[O-])ccc2nc1/C=C(\O)c1ccco1
inactive: [1] 7.7% | [2] -14.2% | [3] 7.9% | [4] -0.65% | [5] -18.7% | [6] 22.1%

c1ccc2c(c1)NC(SSC1Nc3ccccc3S1)S2 (stereo not given)
inactive: [1] -2.4% | [2] -21.1% | [3] -2.65% | [4] -0.55% | [5] -11.1% | [6] 1.65%

N=C(N)SCc1cn2ccccc2n1
inactive: [1] -37% | [2] -30.5% | [3] -62.7% | [4] 1.35% | [5] -27.6% | [6] -50.8%

COC(=O)CCC(=O)Nc1cc(Cl)c(Cl)cc1Cl
inactive: [1] -14.1% | [2] 8.15% | [3] 6.55% | [4] 1.15% | [5] 9.3% | [6] -7.4%

O=C1C2C3C=CC(C2C(=O)N1CCl)C1C2C(=O)N(CCl)C(=O)C2C31 (stereo not given)
inactive: [1] 4.2% | [2] 21.1% | [3] 7.85% | [4] -5.85% | [5] 13.6% | [6] 18.7%

CC1OC(O[C@H]2CC[C@]3(C)[C@H]4CC=C5[C@@H]6[C@@H](C)[C@H](C)CC[C@]6(C(=O)O)CC[C@@]5(C(=O)O)[C@]4(C)CC[C@H]3C2(C)C)C(O)C(O)C1O (stereo not given in full)
inactive: [1] -17.5% | [2] -9.8% | [3] -10.6% | [4] -5.7% | [5] -13.7% | [6] -58.5%

Cc1ccc(S(=O)(=O)c2scc(-c3ccccc3)c2C)cc1
inactive: [1] -47.2% | [2] -57.8% | [3] -31.1% | [4] -8.7% | [5] -17.9% | [6] -13.2%
